An excerpt weighted towards active compounds, which were near 2.9% of everything screened.
KLK7 zymogen act – proKLK7 zymogen activators, primary screen, biochemical, fluorescence intensity; Kallikrein-7 (Homo sapiens), P49862; purified proKLK7, EDANS-DABCYL substrate fluorescence; 100% is mature enzyme control, 0% vehicle; activation, % at 7 µM; hit rate 0.9% among 370,000; AID 652039, 2013;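 active = activation above the mean of all tested compounds plus 3 SD, computed per campaign excluding outliers beyond control limits, cut at about 13% in these data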
ADAM17 inh – ADAM17 inhibitors, primary screen, biochemical, QFRET | Disintegrin and metalloproteinase domain-containing protein 17 (Homo sapiens), P78536 | AID 720648, 2013 | inhibition, % at 6.95 µM | recombinant ADAM17, EDANS/DABCYL FRET peptide cleavage | hit rate 0.83% among 370,000;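 active = inhibition above the mean of compounds lying between control limits plus 3 SD, set per campaign, cut at about 8.5% in these data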;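 note: 0% = DMSO-only wells as the low control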
PLCg1 inh – PLC-gamma1 enzyme inhibitors, primary screen, biochemical, fluorescence, purified enzyme | fluorogenic substrate | inhibition, % at 12.2 µM | hit rate 0.84% among 370,000; in the data active = inhibition above about 9.5%
ADAM10 inh – human ADAM10 inhibitors, primary screen, biochemical, QFRET, HTS; inhibition, % at 7 µM; hit rate 0.62% among 370,000; AID 720582, 2013; recombinant ADAM10, EDANS/DABCYL FRET peptide cleavage, 3 h; Disintegrin and metalloproteinase domain-containing protein 10 (Homo sapiens), O14672;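 active = inhibition above a per-campaign cutoff equal to the mean of compounds falling between control-based bounds plus 3 SD, cut at about 20% in these data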;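 note: 0% = DMSO wells while the 100% control is not disclosed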
Target sequence (O14672 214-748 limits assumed): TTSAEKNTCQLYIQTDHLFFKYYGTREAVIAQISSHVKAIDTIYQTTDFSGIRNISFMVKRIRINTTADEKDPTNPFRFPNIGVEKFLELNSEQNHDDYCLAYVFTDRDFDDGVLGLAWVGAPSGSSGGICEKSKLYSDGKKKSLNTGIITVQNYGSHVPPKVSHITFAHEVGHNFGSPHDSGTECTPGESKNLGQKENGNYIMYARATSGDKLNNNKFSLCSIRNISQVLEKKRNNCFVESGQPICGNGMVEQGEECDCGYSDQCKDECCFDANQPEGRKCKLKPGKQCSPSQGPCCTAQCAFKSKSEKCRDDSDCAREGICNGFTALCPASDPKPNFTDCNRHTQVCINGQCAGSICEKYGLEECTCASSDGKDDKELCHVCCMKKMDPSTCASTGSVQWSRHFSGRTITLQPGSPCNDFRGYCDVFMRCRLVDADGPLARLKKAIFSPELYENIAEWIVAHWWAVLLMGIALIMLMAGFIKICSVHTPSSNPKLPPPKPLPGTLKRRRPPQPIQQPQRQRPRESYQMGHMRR
PLC-beta3 inh – human PLC-beta3 inhibitors, primary screen, biochemical, fluorescence. 1-phosphatidylinositol 4,5-bisphosphate phosphodiesterase beta-3 (Homo sapiens), Q01970. Purified PLC-beta3, fluorogenic substrate. inhibition, % at 12.2 µM. hit rate 0.18% among 370,000. AID 720704, 2013; in the data active = inhibition above about 11%;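 note: 0% = median of compound wells on plate and 100% = full blocker control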
ADAM10 confirm – human ADAM10 inhibitors, confirmation, biochemical, QFRET, triplicate. shares compounds with ADAM10 inh. ADAM10 QFRET peptide cleavage, EDANS fluorescence. inhibition, % at 6.95 µM. hit rate 1% among 2,100. AID 743208, 2013;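 active = inhibition above about 20% chosen separately for each screening run, limit read from the data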;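 note: 0% = DMSO wells and 100% = marimastat wells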
ADAM17 counter – ADAM17 inhibitors, counter-screen for ADAM10 exosite inhibitor project, biochemical, QFRET, high throughput; shares compounds with ADAM10 inh; ADAM17 QFRET peptide cleavage, EDANS fluorescence; inhibition, % at 6.95 µM; hit rate 0.5% among 2,100; AID 743214, 2013;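 active = mean triplicate inhibition above the solvent-only control wells' mean plus 3 SD, cut at about 12% in these data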;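 note: 0% = DMSO wells and 100% = marimastat wells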
The depositor's hits bear a star.

For COc1ccc2c(c1)[C@H]1[C@H](CO2)[C@H](c2ccccc2)[C@]2(C)C(=O)Nc3ccc(C)cc3C(=O)N12 the results were KLK7 zymogen act -2, ADAM17 inh 0, PLCg1 inh -3, ADAM10 inh 28*, PLC-beta3 inh -8, ADAM10 confirm 10 and ADAM17 counter 3.
For N#CCC[C@@H]1CC[C@]2(CCCN(C(=O)c3ccco3)C2)O1 the results were KLK7 zymogen act -1, ADAM17 inh 1, PLCg1 inh 1, ADAM10 inh 1 and PLC-beta3 inh 0.
COc1ccc(C2(c3ccc(OC)cc3)NC(=O)N(CC(=O)Nc3ccccc3C(F)(F)F)C2=O)cc1 was read as KLK7 zymogen act 0, ADAM17 inh 8, PLCg1 inh 5, ADAM10 inh 21*, PLC-beta3 inh -1, ADAM10 confirm 2 and ADAM17 counter 1.
For COc1ccc(S[C@]2(C(=O)NC3CC3)CC(=O)N[C@@H]2c2ccc(OC)cc2)cc1 the results were KLK7 zymogen act 1, ADAM17 inh -3, PLCg1 inh 0, ADAM10 inh -10 and PLC-beta3 inh -2.
For CC(C)CN1C(=O)C[C@]2(C(=O)N(C)c3ccc(NS(=O)(=O)C4CC4)cc32)C1c1ccccc1 (stereo partly drawn) the results were KLK7 zymogen act 0, ADAM17 inh 1, PLCg1 inh 6, ADAM10 inh 2 and PLC-beta3 inh 4.
`COc1ccccc1/C=C1\SC(=S)N(CCC(=O)Nc2cccc(O)c2)C1=O` gave KLK7 zymogen act 0, ADAM17 inh 8, PLCg1 inh 2, ADAM10 inh 23*, PLC-beta3 inh -8, ADAM10 confirm 2 and ADAM17 counter 1.
C[C@@H]1CCCCO[C@@H](CN(C)C(=O)Nc2ccc(C(F)(F)F)cc2)[C@@H](C)CN([C@H](C)CO)C(=O)c2cc(NS(=O)(=O)c3ccc(Cl)cc3)ccc2O1 was read as KLK7 zymogen act 0, ADAM17 inh 16*, PLCg1 inh 0, ADAM10 inh 45*, PLC-beta3 inh 4, ADAM10 confirm 9 and ADAM17 counter 1.
`Nc1ccc(S(=O)(=O)N2CCCc3ccccc32)cc1` gave KLK7 zymogen act 0, ADAM17 inh 4, PLCg1 inh 5, ADAM10 inh 24*, PLC-beta3 inh 7, ADAM10 confirm 0 and ADAM17 counter 0.
For O=C1/C(=C/c2cccs2)SC(=S)N1CCCC(=O)N(CCO)c1ccccc1 the results were KLK7 zymogen act 0, ADAM17 inh 1, PLCg1 inh 5, ADAM10 inh 24*, PLC-beta3 inh -3, ADAM10 confirm 0 and ADAM17 counter 1.
`CCCC(=O)NC(Nc1cccc(C(F)(F)F)c1)C(Cl)(Cl)Cl` (stereo not drawn) gave KLK7 zymogen act 0, ADAM17 inh 1, PLCg1 inh 2, ADAM10 inh 12 and PLC-beta3 inh 4.
Screening O=C1c2[nH]nc(-c3ccccc3O)c2C(c2cccc(Cl)c2)N1Cc1ccco1 (stereo not drawn) returned KLK7 zymogen act 0, ADAM17 inh 7, PLCg1 inh 0, ADAM10 inh 29*, PLC-beta3 inh -6, ADAM10 confirm 4 and ADAM17 counter 1.
Screening O=C(C(=O)N1CCC(CNC(=O)C2COc3ccccc3O2)CC1)c1cccs1 (stereo not drawn) returned KLK7 zymogen act 0, ADAM17 inh -5, PLCg1 inh 1, ADAM10 inh -2 and PLC-beta3 inh -3.
`COc1ccc(NC(=O)c2cc(-c3cc(C)cc(F)c3)n[nH]2)cc1OC` gave KLK7 zymogen act -1, ADAM17 inh 8, PLCg1 inh 2, ADAM10 inh 26*, PLC-beta3 inh -3, ADAM10 confirm 0 and ADAM17 counter 0.
For C[C@@H]1CN([C@@H](C)COC(=O)C(C)(C)C)C(=O)c2cc(NC(=O)Nc3ccccc3)ccc2O[C@@H](C)CCCCO[C@H]1CN(C)S(=O)(=O)c1ccc(F)cc1 the results were ADAM17 inh 6, PLCg1 inh 3, ADAM10 inh 25*, PLC-beta3 inh 5, ADAM10 confirm 15 and ADAM17 counter 5.
For COC(=O)C[C@H]1CC[C@H]2[C@H](COc3ccc(NC(=O)Nc4ccccc4F)cc3C(=O)N2C)O1 the results were KLK7 zymogen act 1, ADAM17 inh 0, PLCg1 inh 0, ADAM10 inh 2 and PLC-beta3 inh 2.
Screening CCN1CCN(Cc2c(O)ccc3c(=O)c(-c4ccc(OC)c(OC)c4)c(C)oc23)CC1 returned KLK7 zymogen act 11, ADAM17 inh -140, PLCg1 inh -261, ADAM10 inh -391 and PLC-beta3 inh -340.
O=C(CNC(=O)c1nc[nH]c1C(=O)N1CCc2ccccc2C1)OCc1ccccc1 was read as KLK7 zymogen act 0, ADAM17 inh 3, PLCg1 inh 7, ADAM10 inh 22*, PLC-beta3 inh 2, ADAM10 confirm 0 and ADAM17 counter 0.
`CCOC(=O)NN1C(=O)c2ccccc2NC1c1ccccn1` (stereo not drawn) gave KLK7 zymogen act 10, ADAM17 inh -182, PLCg1 inh -234, ADAM10 inh inactive and PLC-beta3 inh -291.
For CC(C)C[C@H]1COc2cccc(F)c2S(=O)(=O)N1Cc1cn(Cc2ccc(Cl)cc2)nn1 the results were KLK7 zymogen act 0, ADAM17 inh -5, PLCg1 inh 3, ADAM10 inh -5 and PLC-beta3 inh 2.
Screening CC(=O)Nc1ccc2nc(SCC(=O)NCCOc3ccccc3)sc2c1 returned KLK7 zymogen act 0, ADAM17 inh -3, PLCg1 inh 7, ADAM10 inh -5 and PLC-beta3 inh -1.
`Oc1ccc(C[C@H]2CNC(=S)N2CC2CCCN2C[C@H](Cc2ccc(O)cc2)N2C[C@H](Cc3ccccc3)N(CC3CCCCC3)C2=S)cc1` (stereo partly drawn) gave KLK7 zymogen act 0, ADAM17 inh 13*, PLCg1 inh 2, ADAM10 inh 20*, PLC-beta3 inh 4, ADAM10 confirm 25* and ADAM17 counter 9.
COc1ccc(NC(=O)C2c3ccccc3OCC(=O)N2Cc2ccco2)cc1 (stereo not drawn) was read as KLK7 zymogen act 0, ADAM17 inh -4, PLCg1 inh 0, ADAM10 inh -12 and PLC-beta3 inh 0.

Bioassay records: PubChem, The Scripps Research Institute Molecular Screening Center
